Reference: PubChem BioAssay AID1159580 (chemical genetic matrix, 2015)
About 2,000 (36%) of roughly 5,500 compounds were called active. Not shown: some 18% with an inconclusive outcome. Cut-off read from the data, not from the text of the source: active = normalized growth mostly below about 0.91 (no sharp cut-off); inconclusive = no clear call, values can overlap the other calls; inactive = mostly above about 0.92. The list shows a part of the results.

Assay: chemical genetic growth profiling, strain panel (AID 1159580);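 note: tested at 20 µM; growth read once vehicle control cultures reached saturation at 30 °C; 1 = growth at the plate median or of vehicle wells; lower values mean less growth of the strain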
Conditions: growth OD

Measured: normalized growth

COc1cc(C(=O)NCc2ccc(OCCN(C)C)cc2)cc(OC)c1OC
inactive: S. cerevisiae deletion strains, locus YJL187C, strain SWE1, active compounds read low 0.99 | S. cerevisiae deletion strains, locus YJR043C, strain POL32, active compounds read low 0.984 | S. cerevisiae deletion strains, locus YJR066W, strain TOR1, active compounds read low 0.929 | S. cerevisiae deletion strains, locus YKL009W, strain mrt4, active compounds read low 1.01 | S. cerevisiae deletion strains, locus YKL068W, active compounds read low 0.978 | S. cerevisiae deletion strains, locus YKL085W, strain MDH1 (second series), active compounds read low 0.975 | S. cerevisiae deletion strains, locus YKL085W, strain MDH1, active compounds read low 0.975 | S. cerevisiae deletion strains, locus YKL160W, strain elf1, active compounds read low 0.947 | S. cerevisiae deletion strains, locus YKL190W, strain CNB1, active compounds read low 0.986 | S. cerevisiae deletion strains, locus YKR001C, strain vps1, active compounds read low 0.983 | S. cerevisiae deletion strains, locus YKR026C, strain gcn3, active compounds read low 0.989 | S. cerevisiae deletion strains, locus YKR091W, strain srl3, active compounds read low 0.993 | S. cerevisiae deletion strains, locus YLL001W, strain dnm1, active compounds read low 1 | S. cerevisiae deletion strains, locus YLL026W, active compounds read low 1 | S. cerevisiae deletion strains, locus YLL041C, strain sdh2, active compounds read low 1 | S. cerevisiae deletion strains, locus YLR027C, strain aat2, active compounds read low 0.996 | S. cerevisiae deletion strains, locus YLR039C, strain RIC1, active compounds read low 0.954 | S. cerevisiae deletion strains, locus YLR058C, strain SHM2, active compounds read low 0.97 | S. cerevisiae deletion strains, locus YLR102C, strain apc9, active compounds read low 0.984 | S. cerevisiae deletion strains, locus YLR113W, strain HOG1, active compounds read low 0.986 | S. cerevisiae deletion strains, locus YLR221C, strain rsa3, active compounds read low 1.01 | S. cerevisiae deletion strains, locus YLR258W, strain gsy2, active compounds read low 0.999 | S. cerevisiae deletion strains, locus YLR262C, strain YPT6 (second series), active compounds read low 1.02 | S. cerevisiae deletion strains, locus YLR262C, strain YPT6, active compounds read low 0.965 | S. cerevisiae deletion strains, locus YLR268W, strain sec22, active compounds read low 0.971 | S. cerevisiae deletion strains, locus YLR320W, strain mms22, active compounds read low 0.978 | S. cerevisiae deletion strains, locus YLR330W, strain CHS5, active compounds read low 0.999 | S. cerevisiae deletion strains, locus YLR342W, strain FKS1 (second series), active compounds read low 1.07 | S. cerevisiae deletion strains, locus YLR342W, strain FKS1, active compounds read low 0.991 | S. cerevisiae deletion strains, locus YLR357W, strain rsc2, active compounds read low 0.959 | S. cerevisiae deletion strains, locus YLR370C, strain arc18, active compounds read low 0.99 | S. cerevisiae deletion strains, locus YLR371W, strain rom2, active compounds read low 0.984 | S. cerevisiae deletion strains, locus YLR384C, strain iki3, active compounds read low 1 | S. cerevisiae deletion strains, locus YLR418C, strain cdc73, active compounds read low 1.01 | S. cerevisiae deletion strains, locus YML016C, strain PPZ1, active compounds read low 0.991 | S. cerevisiae deletion strains, locus YML032C, strain rad52, active compounds read low 0.987 | S. cerevisiae deletion strains, locus YML120C, strain ndi1, active compounds read low 1.01 | S. cerevisiae deletion strains, locus YML124C, strain tub3, active compounds read low 0.982 | S. cerevisiae deletion strains, locus YMR058W, strain fet3, active compounds read low 1.02 | S. cerevisiae deletion strains, locus YMR078C, strain ctf18, active compounds read low 0.984 | S. cerevisiae deletion strains, locus YMR125W, strain sto1, active compounds read low 0.961 | S. cerevisiae deletion strains, locus YMR129W, active compounds read low 1.01 | S. cerevisiae deletion strains, locus YMR205C, strain PFK2, active compounds read low 0.992 | S. cerevisiae deletion strains, locus YMR223W, strain ubp8, active compounds read low 1.03 | S. cerevisiae deletion strains, locus YMR231W, strain pep5, active compounds read low 1 | S. cerevisiae deletion strains, locus YMR307W, strain GAS1, active compounds read low 1.05 | S. cerevisiae deletion strains, locus YNL067W, strain RPL9B, active compounds read low 0.972 | S. cerevisiae deletion strains, locus YNL071W, strain lat1, active compounds read low 0.991 | S. cerevisiae deletion strains, locus YNL183C, strain NPR1, active compounds read low 0.937 | S. cerevisiae deletion strains, locus YNL209W, strain ssb2, active compounds read low 0.988 | S. cerevisiae deletion strains, locus YNL233W, strain BNI4, active compounds read low 0.994 | S. cerevisiae deletion strains, locus YNL248C, strain rpa49, active compounds read low 0.95 | S. cerevisiae deletion strains, locus YNL250W, strain rad50, active compounds read low 0.977 | S. cerevisiae deletion strains, locus YNL271C, strain bni1, active compounds read low 0.976 | S. cerevisiae deletion strains, locus YNL298W, strain CLA4, active compounds read low 0.997 | S. cerevisiae deletion strains, locus YNL307C, strain MCK1, active compounds read low 0.98 | S. cerevisiae deletion strains, locus YNL322C, strain KRE1 (second series), active compounds read low 0.983 | S. cerevisiae deletion strains, locus YNL322C, strain KRE1, active compounds read low 0.984 | S. cerevisiae deletion strains, locus YNR049C, strain mso1, active compounds read low 1 | S. cerevisiae deletion strains, locus YNR052C, strain pop2, active compounds read low 0.988 | S. cerevisiae deletion strains, locus YOL012C, strain htz1 1.41 | S. cerevisiae deletion strains, locus YOL147C, strain pex11, active compounds read low 0.991 | S. cerevisiae deletion strains, locus YOR001W, strain rrp6, active compounds read low 1.01 | S. cerevisiae deletion strains, locus YOR061W, strain CKA2, active compounds read low 0.962 | S. cerevisiae deletion strains, locus YOR069W, strain VPS5, active compounds read low 0.997 | S. cerevisiae deletion strains, locus YOR070C, strain gyp1, active compounds read low 0.997 | S. cerevisiae deletion strains, locus YOR080W, strain dia2, active compounds read low 0.997 | S. cerevisiae deletion strains, locus YOR083W, strain WHI5, active compounds read low 0.927 | S. cerevisiae deletion strains, locus YOR106W, strain vam3, active compounds read low 0.98 | S. cerevisiae deletion strains, locus YOR136W, strain idh2, active compounds read low 0.98 | S. cerevisiae deletion strains, locus YOR144C, strain elg1, active compounds read low 0.993 | S. cerevisiae deletion strains, locus YOR184W, strain ser1, active compounds read low 0.985 | S. cerevisiae deletion strains, locus YOR231W, strain MKK1, active compounds read low 0.984 | S. cerevisiae deletion strains, locus YOR265W, strain rbl2, active compounds read low 1 | S. cerevisiae deletion strains, locus YOR270C, strain vph1, active compounds read low 0.973 | S. cerevisiae deletion strains, locus YOR290C, strain snf2, active compounds read low 0.972 | S. cerevisiae deletion strains, locus YOR316C, strain cot1, active compounds read low 0.977 | S. cerevisiae deletion strains, locus YPL051W, strain arl3, active compounds read low 0.982 | S. cerevisiae deletion strains, locus YPL055C, strain LGE1, active compounds read low 0.931 | S. cerevisiae deletion strains, locus YPL078C, strain atp4, active compounds read low 0.965 | S. cerevisiae deletion strains, locus YPL106C, strain sse1, active compounds read low 0.935 | S. cerevisiae deletion strains, locus YPL240C, strain hsp82, active compounds read low 0.995 | S. cerevisiae deletion strains, locus YPL256C, strain CLN2, active compounds read low 0.97 | S. cerevisiae deletion strains, locus YPR119W, strain clb2, active compounds read low 0.981 | S. cerevisiae deletion strains, locus YPR141C, strain kar3, active compounds read low 0.969 | S. cerevisiae deletion strains, locus YPR163C, strain tif3, active compounds read low 0.988 | S. cerevisiae deletion strains, locus YPR167C, strain met16, active compounds read low 0.994 | S. cerevisiae deletion strains, strain wtn01, active compounds read low 1 | S. cerevisiae strains, strain wild type, active compounds read low 0.979
